Compound activity from PubChem BioAssay.
CRFBP-R2 agonist: agonists of human CRF-binding protein/CRF-R2 receptor complex | HEK293 CRF-R2/CRF-BP, calcium dye fluorescence (FLIPR); percent of saturating CRF peptide response | activation, % at 13.2 µM | actives 0.46% (n = 350,000) | AID 588473;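 active = activation of at least 50%, plus an integration ratio under a set limit after plate pattern correction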;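 also: plate controls were neutral control wells without compound for no effect and CRF at EC100 for full effect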
IDE inh: inhibitors of human insulin-degrading enzyme in cells. HEK cells, FAbetaB cleavage, fluorescence polarization. AID 434962. inhibition, % at 5.59 µM. actives 0.41% (n = 320,000). P14735;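 active = percent inhibition above the average of all tested compounds plus 3 SD, set per screening campaign, cut at about 16% in these data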;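 also: IDE supplied by intact live HEK cells; FP after avidin binding of uncleaved biotin substrate so inhibition keeps polarization high; 0% = DMSO wells and 100% = 60 µM reference IDE inhibitor Ii1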
HNF4A DNA FP: change in binding of human HNF4 alpha to DNA; P41235; actives 0.3% (n = 360,000); activity change, % at 10 µM; HNF4a-FITC DNA binding, fluorescence polarization, 1 h; AID 1224865; in the data active = activity change above about 30%, passing the limit was not always enough
Target sequence (P41235 whole entry, looked up): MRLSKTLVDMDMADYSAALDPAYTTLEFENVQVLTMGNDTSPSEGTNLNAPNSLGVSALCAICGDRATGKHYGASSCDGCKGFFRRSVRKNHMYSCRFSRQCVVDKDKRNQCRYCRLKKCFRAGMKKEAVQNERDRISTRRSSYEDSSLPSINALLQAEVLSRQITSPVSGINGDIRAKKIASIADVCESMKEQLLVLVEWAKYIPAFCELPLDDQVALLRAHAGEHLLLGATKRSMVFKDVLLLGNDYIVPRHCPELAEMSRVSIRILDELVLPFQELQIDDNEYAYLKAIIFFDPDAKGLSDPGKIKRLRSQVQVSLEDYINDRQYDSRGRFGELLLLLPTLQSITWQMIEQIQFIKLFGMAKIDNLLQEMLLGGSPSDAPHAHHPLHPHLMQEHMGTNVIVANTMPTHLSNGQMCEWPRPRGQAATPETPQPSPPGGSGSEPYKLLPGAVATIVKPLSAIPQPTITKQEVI
IDE act: activators of human insulin-degrading enzyme in cells; P14735; actives 0.073% (n = 340,000); HEK cells, FAbeta-B cleavage, fluorescence polarization; 0% vehicle, 100% cell-free pure enzyme wells; activation, % at 5.96 µM;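 active = activation above the mean of all tested compounds plus 3 SD, set per screening campaign, cut at about 17% in these data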
TPT1 inh: blocks Candida albicans tRNA 2'-phosphotransferase; recombinant caTPT1, FP RNA substrate dephosphorylation; inhibition, % at 5 µM; actives 0.81% (n = 300,000); AID 1962;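 active = inhibition above the mean of all tested compounds plus 3 SD, set per screening campaign, cut at about 24% in these data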;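 also: plate controls were DMSO alone for no effect and ferristatin control at 100 nM for full effect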
TPT1 inh confirm: confirmation of Candida albicans TPT1 inhibitors | shares compounds with TPT1 inh | recombinant caTPT1, fluorescence polarization, RNase T1 coupled | inhibition, % at 5 µM | actives 74% (n = 2,400);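 active = inhibition above the primary screen limit, the mean inhibition of all tested compounds plus 3 SD, cut at about 25% in these data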
RNase T1 inh: RNase T1 inhibition in TPT1 counter-screen. shares compounds with TPT1 inh. RNase T1 cleavage, fluorescence polarization, 1536-well. inhibition, % at 5 µM. actives 83% (n = 2,400). AID 2153;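 active = inhibition above the solvent-only control well mean plus 3 SD, limit set per screening run, cut at about 23% in these data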;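 also: plate controls were DMSO wells with enzyme for no effect and wells without RNase T1 for full effect; inhibitors block cleavage so intact labeled substrate keeps polarization high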
Target sequence (P00651 whole entry, looked up): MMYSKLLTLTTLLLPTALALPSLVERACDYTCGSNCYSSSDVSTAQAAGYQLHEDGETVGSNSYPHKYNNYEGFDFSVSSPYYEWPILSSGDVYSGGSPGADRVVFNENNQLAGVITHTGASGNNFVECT
* marks the source's active call; other numbers are inactive results; x = no result given; + = active, no number. Shown are actives, neighbours in structure and some others; about 1.4% of the full set was active somewhere.

SMILES | CRFBP-R2 agonist | IDE inh | HNF4A DNA FP | IDE act | TPT1 inh | TPT1 inh confirm | RNase T1 inh
Cc1ccc(OCC(=O)Nc2ccc(S(=O)(=O)Nc3ccccn3)cc2)c(C)c1 | -0.9 | 2.9 | -2.6 | 0.4 | 35.7* | 3.2 | 6.1
COC(=O)/C=c1/s/c(=C(\C#N)C(=O)NCc2ccco2)n(-c2ccc(C)cc2)c1=O | 7.5 | 6.4 | 5.2 | -5.5 | 82.2* | 19.6 | 27.3*
Cc1c([C@@H]2C[C@H]3CN(Cc4cccc(Cl)c4)C(=O)[C@]34CCCN24)cnn1C | 3.1 | 4.6 | 20.7 | -0.4 | 31.6* | 33.9* | 47.7*
CC(C)(C)n1nnnc1C(c1ccccc1)N1CCN(c2c(Cl)cncc2Cl)CC1 (configuration not stated) | x | x | 0.0 | x | x | x | x
COc1ccc(CCC(=O)NNC(=O)Nc2ccccc2Cl)cc1 | -1.7 | x | -3.1 | 0.7 | x | x | x
COc1ccc(NC(=O)c2sc(=O)n(Cc3cccc(C(F)(F)F)c3)c2C)cc1OC | x | x | 1.1 | x | x | x | x
CC1=CC(c2ccc(Cl)cc2)n2nc(N3C(=O)CCC3=O)nc2N1 (configuration not stated) | -1.3 | 3.9 | -2.2 | 1.4 | -1.1 | x | x
Cc1nnc(N2CCOCC2)c2nn(-c3cccc(Cl)c3)c(C)c12 | -0.9 | 6.3 | 21.3 | 3.7 | 27.7* | 68.6* | 76.5*
CCNc1ccc(Br)cc(C(=O)/C=C/c2ccc3c(c2)OCO3)c1=O | 7.6 | -1.6 | -11.3 | 2.6 | 31.4* | 25.6* | 47.5*
Cc1ccc(C2=[N+]([O-])C(C)(C)N(O)C2(C)C)cc1 | -4.2 | 6.2 | 0.2 | 4.1 | -0.4 | x | x
CC1(C)Cc2c(cnn2-c2ccc(F)cc2)C(NC(=O)CCN2CCCC2=O)C1 (configuration not stated) | 0.3 | 3.5 | -2.1 | 3.7 | 1.3 | x | x
COc1ccccc1N/C=C/c1onc(C)c1[N+](=O)[O-] | 89.3* | 5.2 | 69.2* | 0.0 | 112.5* | 96.5* | 105.0*
COc1ccc(CNC(=O)/C=C/c2cc([N+](=O)[O-])ccc2OC(F)F)cc1OC | -6.5 | 1.3 | -1.1 | 9.2 | 37.0* | 7.4 | 8.5
CC[C@@H](NC(=O)[C@@H](Cc1ccccc1)NC(=O)CC[C@H]1O[C@@H](n2ccc(=O)[nH]c2=O)[C@H](O)[C@@H]1O)c1ccccc1 | x | x | -0.7 | x | x | x | x
Cc1ccc(NS(=O)(=O)c2cc([N+](=O)[O-])ccc2N/N=C/c2sc(N3CCOCC3)nc2-c2ccccc2)c(C)c1 | 18.7 | 1.1 | 20.6 | 0.2 | 56.1* | 55.3* | 73.0*
COc1ccc(C(=O)NCC(=O)N2CCN(c3ccc(F)cc3)CC2)cc1 | 0.2 | 2.2 | -1.0 | 1.1 | -4.6 | x | x
N#C/C(=C\c1ccc(N2CCOCC2)o1)c1ccccc1 | 5.8 | -4.8 | 77.9* | -9.1 | 67.4* | 138.1* | 137.3*
COC(=O)CN1C(=O)S/C(=C/c2ccc(N3CCCCC3)o2)C1=O | 56.5* | 3.2 | -37.9 | -141.8 | 181.2* | 191.3* | 170.1*
CC(C)C(NC(=O)c1ccc2c(c1)OCO2)C(=O)N/N=C/c1cccs1 (configuration not stated) | -10.2 | -0.7 | 0.7 | -0.3 | 3.5 | x | x
COc1ccc(-n2nc3c(N4CCC(C(=O)N5CCC(C)CC5)CC4)nnc(C)c3c2C)cc1 | 16.4 | 0.0 | 99.3* | -2.3 | 79.0* | 71.9* | 81.1*
CC1(C(=O)Nc2ccc3c(c2)OCCO3)CSCC(=O)N1CCc1ccccc1F (configuration not stated) | x | x | 2.1 | x | x | x | x
Cc1noc(/C=C/Nc2ccc(F)cc2F)c1[N+](=O)[O-] | 3.4 | -1.9 | 0.2 | 1.6 | 4.2 | x | x
CN1CCc2c(sc(NC(=O)Cc3ccccc3)c2C(N)=O)C1 | -2.4 | 0.3 | -1.1 | 7.5 | 0.7 | x | x
CCCOc1ccc(C(=O)NNC(=S)NC(C)=O)cc1 | -1.3 | -0.4 | -1.3 | 0.5 | -0.1 | x | x
Cc1cccc(OCC(=O)NC(=S)NNC(=O)c2ccncc2)c1 | -2.4 | 5.8 | -1.1 | -6.0 | -2.1 | x | x
SMILES | CRFBP-R2 agonist | IDE inh | HNF4A DNA FP | IDE act | TPT1 inh | TPT1 inh confirm | RNase T1 inh
O=C(Cn1cc(C(=O)COc2ccccc2)c2ccccc21)NCc1ccco1 | 0.7 | -0.2 | 18.6 | -0.3 | 33.9* | 26.1* | 37.6*
CC1=Nc2ccccc2/C1=C\c1nc(-c2ccc(F)cc2)oc1O | 36.4 | 5.1 | 14.2 | -0.6 | 92.9* | 95.6* | 101.7*
O=C(O)c1cccc(-c2ccc(/C=c3/sc4nc5ccccc5n4c3=O)o2)c1 | 68.8* | 7.7 | 38.3* | -7.3 | 97.0* | 117.5* | 121.3*
N#Cc1ccccc1Cn1c(=O)n(CCC(=O)NCc2ccco2)c(=O)c2ccccc21 | 0.0 | 0.0 | 0.6 | 0.4 | + | 19.8 | 25.2*
CC(=O)c1sc2nc(CSc3nnnn3-c3ccccc3)[nH]c(=O)c2c1C | 12.8 | 14.5 | 37.6* | -12.8 | 70.9* | 69.2* | 81.0*
CC(C)N=C1NN=C(c2cccs2)CS1 | 1.0 | -1.4 | 2.8 | 4.0 | -0.9 | x | x
COc1ccc(C(=O)/C=C/N(C)C)cc1OC | 0.3 | 0.1 | 2.0 | 6.0 | 9.0 | x | x
CCOC(=O)c1ccc(NC(=O)N2CCN(C(=O)C3CCCO3)CC2)cc1 (configuration not stated) | 1.0 | 9.6 | -2.5 | -0.6 | -0.7 | x | x
CN(C)c1ccc(/C=C/c2ccc3ccccc3n2)cc1 | 90.5* | 15.7 | 79.0 | -7.2 | 60.1* | 60.5* | 69.7*
C/C(CC(=O)NCc1ccco1)=N\NC(=O)Cc1ccc(-c2ccccc2)cc1 | 4.7 | -1.8 | 0.0 | -6.6 | 38.1* | -0.3 | 4.3
CC(C)(C)c1ccc(OCC(=O)NNC(=O)CCc2ccccc2)cc1 | -1.0 | -1.9 | -1.0 | 6.6 | 1.7 | x | x
CC(C)c1ccc(/C=C2\CC/C(=C\C=N\N(C)C)C2=O)cc1 | 0.2 | -7.3 | 15.2 | 0.6 | 80.2* | 74.9* | 82.1*
O=C(NCc1ccco1)c1ccccc1 | 0.6 | 4.2 | 0.2 | 1.7 | 0.5 | x | x
Cc1cc(/C=C2/SC(=S)N(c3cccc(C(F)(F)F)c3)C2=O)c(C)n1-c1cccnc1 | 11.1 | 3.5 | 63.6* | -2.4 | 87.7* | 91.6* | 98.9*
Cn1nnnc1SCc1nc2scc(-c3ccc(Cl)cc3)c2c(=O)[nH]1 | 0.9 | 6.6 | 39.2* | -0.7 | 28.6* | 49.8* | 59.2*
S=C(NCC1CCCO1)N1CCN(c2cccc(Cl)c2)CC1 (configuration not stated) | -1.1 | 4.2 | -4.9 | 3.0 | 1.8 | x | x
O=C(COc1ccc(Cl)cc1Cl)NNC(=S)NC(=O)c1ccco1 | 6.8 | -1.7 | -0.2 | -2.7 | 0.3 | x | x
Cn1c(=O)c(NC2CCCCC2)c2c3c(cccc31)C(=O)c1ccccc1-2 | 380.1 | x | -110.4 | -95.3 | x | x | x
O=C(N/N=C/c1cc(Br)ccc1O)c1ccncc1 | 6.1 | 4.2 | 8.3 | 0.2 | 12.5 | x | x
